The list is not random: actives were taken first. Their share in the collection is about 21%.
Pf growth 96h: P. falciparum growth inhibition at 96 hour, primary screen for plastid delayed-death inhibitors; Potency, µM (titrated, usually from 28.7 µM), inactives show at the highest dose activity change, negative = inhibition, hits mostly inhibitors; P. falciparum luciferase reporter growth, 96 h; AID 504834; 320,000 tested, 6.9% active; note: potency is the fitted concentration of half-maximal effect; % is set by controls: 0 for no effect and ±100 for the full control effect
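P. falciparum expressing integrated firefly luciferase, in erythrocytes at 2% hematocrit, 0.05% parasitemia, incubated with compounds 96 h at 37 C, 5% CO2. Growth inhibition read as loss of luminescence; two-generation exposure targets delayed-death apicoplast inhibitors.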
Shiga inhibitor: Shiga toxin inhibition. Vero cells, Shiga toxin protein synthesis inhibition reporter. inhibition, % at 38.7 µM. 290,000 tested, 9.2% active; in the data active = inhibition mostly above about 28%, no sharp cut-off; inactive = mostly below about 43%; note: 0% is about no effect
Cycloheximide cs: counter-screen for Shiga toxin inhibitors: cycloheximide protein synthesis inhibition; cell reporter, cycloheximide protein synthesis inhibition counterscreen; max response, %; 300,000 tested, 12% active; AID 2314; in the data active = max response mostly above about 13%, no sharp cut-off; inactive = mostly below about 14%; note: read at 38.3 µM for the half of the compounds with a filed dose; 0% is about no effect
Pf growth 48h: P. falciparum growth inhibition at 48 hours (one generation) | P. falciparum luciferase growth in erythrocytes, 48 h | 310,000 tested, 5.9% active | AID 504832 | Potency, µM (top dose mostly 28.7 µM), for the others: at the top dose activity change, negative = inhibition, most hits filed as inhibitors; note: potency is the fitted concentration of half-maximal effect; % is set by controls: 0 for no effect and ±100 for the full control effect
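Luciferase-expressing parasites in RBCs, 2% Hct / 0.1% parasitemia final; RPMI 1640 + 0.5% Albumax; 37 C, 5% CO2, one generation; luminescence read-out, lower signal = inhibition.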
* hit, by the source's call; u = inconclusive; x = no result shown. Unless noted, calls come from the whole dose curve; as a rule, active = well fitted inhibition curve with a large enough effect; inconclusive = small, poorly fitted or top-dose-only effect, or another doubt; inactive = no such curve, though single readings can be large or run the other way.

SMILES	Pf growth 96h	Shiga inhibitor	Cycloheximide cs	Pf growth 48h
CC1CCCCN1C(=O)CSc1nnc(-c2ccccc2F)o1 (configuration not stated)	3%	94*	35*	131%
Cc1ccc(-c2noc(CSc3ccccc3)n2)cc1	82%	77*	33*	x
CCCc1nc(N2CCCC2)c(C#N)c2c1CCCC2	u	-21	-5	16%
COc1cc2c(cc1NC(=O)CSc1ccc(C)cc1)oc1ccccc12	86%	30	3	13%
Cc1ccc(OCCn2cc(C#N)c3ccccc32)cc1	u	15	1	8.3µM*
Cc1cccc(CN2CCc3c(OCC(=O)N4CCCc5ccccc54)cccc3C2=O)c1	u	28	14*	12µM*
Nc1ccccc1C(=O)Nc1ccc(Cl)cc1Cl	66%	127*	33*	46%
CCCCSc1nnc(-c2ccccc2N)c(=O)[nH]1	80%	77*	28*	30%
O=C1C=CC(=C(c2ccc(O)cc2)c2ccc(O)cc2)C=C1	7.4µM*	x	x	7.4µM*
CNC(=O)/C(C#N)=C/c1ccc(-c2ccccc2[N+](=O)[O-])o1	20%	35	36*	-6%
CCOc1ccccc1NC(=O)NNC(=O)c1ccc2ccccc2c1	38%	-3	-2	-17%
CCN(CC)S(=O)(=O)c1ccc(OCC(=O)NC(=O)c2ccccc2OC)c([N+](=O)[O-])c1	0%	-4	-2	-14%
Oc1c(N=Nc2ccccc2)sc2ccccc12	-92%	61*	40*	223%
Cc1ccc(NC(=O)CN2CCC(NC(=O)c3ccccc3F)CC2)cc1C	26%	-10	-1	-6%
CCCN(C(=O)CCOc1ccc(C(C)(C)C)cc1)c1c(N)n(Cc2ccccc2)c(=O)[nH]c1=O	u	x	x	2.6µM*
Cc1ccc(NC(=O)COC(=O)C2=COCCO2)c([N+](=O)[O-])c1	-2%	38	26*	21%
Fc1ccc(NC(=S)NCCc2ccc(Cl)cc2)cc1	-10%	93*	48*	-26%
COc1cnc(-c2ccccc2)nc1Oc1ccccc1C	u	3	3	u
CCC(CC)C(=O)NCc1ccccc1Cl	64%	-8	-3	6%
CNC(=S)N1CCN(c2nc(-c3ccc(Cl)cc3)cs2)CC1	7.4µM*	21	16*	u
Cn1c(CN2CCCCC2)nc2cc(NC(=O)c3cccs3)ccc21	-27%	43*	28*	10µM*
CSCCC1NC(=O)N(CC(=O)N2N=C(c3ccc(Cl)cc3)CC2c2ccco2)C1=O (configuration not stated)	10%	0	10	21%
COc1ccccc1C(=O)NCCC(=O)NCc1cccs1	29%	x	x	12%
O=C(c1ccccn1)N1N=C2/C(=C/c3ccccc3)CCCC2C1c1ccccc1 (configuration not stated)	u	-8	5	u
CN1CCN(C(CC(=O)Nc2cccc(O)c2)C(=O)O)CC1 (configuration not stated)	u	-14	-2	-7%
SMILES	Pf growth 96h	Shiga inhibitor	Cycloheximide cs	Pf growth 48h
CCC(C)(C)NC(=O)CN(C(=O)c1snc(C(N)=O)c1N)c1ccc2c(c1)OCCO2	14%	3	-1	-12%
O=C(NCc1ccccn1)c1ccc(-c2ccccc2)cc1	68%	64*	36*	48%
N#Cc1c(N)nc2c3c(sc(=N)c2c1N)NC(=O)CC3c1ccccc1 (configuration not stated)	-23%	-6	-3	u
O=C(Nc1cccc(NC(=O)c2cccs2)c1)c1ccc([N+](=O)[O-])o1	3.3µM*	18	13*	12µM*
CCn1cc(C(=O)O)c(=O)c2cnc(N3CCN(C(=S)Nc4ccccc4C(F)(F)F)CC3)nc21	0%	1	-1	-20%
O=C1NC2(CCCCCC2)C(=O)N1Cc1ccccc1Br	35%	-9	-6	9%
COc1cc(OC)c(NS(=O)(=O)c2ccc3c(c2)NC(=O)CO3)cc1Cl	10µM*	-5	-8	4%
CC(=O)c1cc(CC(=O)N2CCc3c([nH]c4ccccc34)C2c2ccccn2)cs1 (configuration not stated)	u	18	1	u
COc1ccc(N(CC(=O)N/N=C/c2ccc3c(c2)OCO3)S(=O)(=O)c2ccccc2)cc1	u	26	-3	3%
COc1ccc(C(=O)NCCOc2ccccc2)cc1S(=O)(=O)N1CCOCC1	-30%	x	x	u
CCCN(/C=N/c1sc2c(c1C#N)CCCCC2)CCC	0%	18	16	u
CC[C@H](NC(=O)[C@H](CCC(=O)O)NC(=O)[C@H](CCC(=O)O)NC(=O)[C@H](CC(=O)O[S+](=O)([O-])c1cccc2c(NCCN)cccc12)NC(=O)[C@H](CCC(=O)O)NC(=O)[C@H](CC(=O)O)NC(C)=O)C(=O)ON[C@@H](C)C(=O)N[C@@H](CO)C(=O)N[C@@H](CCCCNC(=O)c1ccc(N=Nc2ccc(N(C)C)cc2)cc1)C(N)=O	x	23	8	x
COC(=O)CN(C)C(=O)c1ccc(OC)c(OC2CCN(C(C)C)CC2)c1	u	30*	24*	0%
O=C(NC1CCS(=O)(=O)C1)c1ccc(-c2ccc(Br)cc2)o1 (configuration not stated)	u	35	19*	x
Cn1c(Cn2c(=O)sc3ccccc32)nnc1SCc1cccc(F)c1	4%	-8	-1	-5%
N#Cc1cc2ccccc2nc1SCc1ccccn1	x	147*	59*	183%
N=C(N)Sc1nc(N2CCCCC2)nc(N2CCCCC2)n1	9%	-6	0	27%
COc1ccc(C(=O)COC(=O)c2ccccc2C(=O)N(C)c2ccccc2)c(OC)c1	0%	x	x	u
O=C(Nc1ccc(F)c(F)c1)c1ccc2c(c1)OCO2	2.3µM*	100*	94*	168%
O=C(Nc1nnc(SCc2ccccc2)s1)c1cccs1	2%	22	11	60%
O=C(C1CCC(=O)N(C2CC2)C1)N1CCC(Oc2ccccc2F)CC1 (configuration not stated)	-9%	-9	7	-5%
Cc1ccc2c(ccc[n+]2CC(=O)c2ccccc2)c1	-5%	-7	-2	15µM*
Cn1c(NC(=O)c2cccc(Cn3cc(Cl)cn3)c2)nc2ccccc21	x	195*	69*	-1%
